# This is a sample that favours compounds with a hit; in the whole collection about 1.8% have one here.
# LYPLA2 inh: blocks human lysophospholipase 2, a PME1 counter-screen; O95372; recombinant LYPLA2, FP-Rh probe fluorescence polarization; inhibition, % at 5.9 µM; hit rate 0.38% among 320,000; AID 2177;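 active = inhibition above the screen-wide mean plus 3 SD, limit set per campaign, cut at about 26% in these data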;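 note: 0% = LYPLA2 with DMSO and 100% = wells lacking LYPLA2 enzyme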
# Fam108B inh: Fam108B inhibition, counter-screen for RBBP9 inhibitors; recombinant Fam108B, FP-Rh probe fluorescence polarization; inhibition, % at 9.51 µM; hit rate 0.33% among 300,000; AID 1947;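 active = inhibition above the screen mean inhibition plus 3 SD, computed separately per campaign, cut at about 18% in these data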;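 note: inhibitors lower polarization as less probe binds the enzyme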
# GSTO1 inh: GSTO1 inhibition, counter-screen for RBBP9 inhibitors; P78417; recombinant GSTO1, activity-based probe fluorescence polarization; inhibition, % at 5.96 µM; hit rate 1.1% among 300,000; AID 1974;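 active = inhibition above the campaign mean inhibition plus 3 SD, cut at about 35% in these data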;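 note: 0% = GSTO1-1 with DMSO and 100% = wells lacking GSTO1-1 enzyme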
# Target sequence (P78417 whole entry, looked up): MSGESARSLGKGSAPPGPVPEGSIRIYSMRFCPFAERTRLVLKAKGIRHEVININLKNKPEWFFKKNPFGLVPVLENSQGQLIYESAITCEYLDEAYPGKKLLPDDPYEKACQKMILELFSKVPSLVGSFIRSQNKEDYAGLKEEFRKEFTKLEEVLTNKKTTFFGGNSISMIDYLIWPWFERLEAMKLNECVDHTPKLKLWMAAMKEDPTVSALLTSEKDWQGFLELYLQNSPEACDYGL
# PAD4 inh: PAD4 (human) enzyme inhibition. Q9UM07. recombinant PAD4, RCA probe fluorescence polarization. inhibition, % at 6.36 µM. hit rate 0.41% among 330,000. AID 485272;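 active = percent inhibition above a cutoff equal to the mean of all tested compounds plus 3 SD, cut at about 15% in these data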;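 note: 0% = PAD4 with RCA probe and DMSO and 100% = probe without PAD4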
# LYPLA1 inh: LYPLA1 (human) inhibition in PME1 counter-screen; O75608; recombinant LYPLA1, FP-Rh probe fluorescence polarization; inhibition, % at 5.9 µM; hit rate 0.16% among 320,000; AID 2174;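 active = inhibition above the mean of all tested compounds plus 3 SD, set per campaign, cut at about 14% in these data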;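 note: inhibitors block serine hydrolase probe labeling of LYPLA1 so polarization falls; 0% = enzyme with DMSO and 100% = wells lacking LYPLA1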
# Target sequence (O75608 whole entry, looked up): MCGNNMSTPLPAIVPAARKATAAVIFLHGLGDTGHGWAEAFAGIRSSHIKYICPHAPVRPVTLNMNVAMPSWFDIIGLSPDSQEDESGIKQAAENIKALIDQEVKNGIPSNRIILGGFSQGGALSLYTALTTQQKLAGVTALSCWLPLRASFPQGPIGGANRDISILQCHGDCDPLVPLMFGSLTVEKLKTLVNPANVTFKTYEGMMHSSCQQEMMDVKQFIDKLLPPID
# PME-1 primary: PME-1 (human) inhibition. Q9Y570. recombinant PME-1, FP-Rh probe fluorescence polarization. inhibition, % at 5.9 µM. hit rate 0.53% among 320,000. AID 2130;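 active = inhibition above the campaign mean of all compounds plus 3 SD, cut at about 26% in these data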;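 note: competitive labeling of PME-1 active site by serine hydrolase directed probe; 0% = PME-1 with DMSO and 100% = wells lacking PME-1 enzyme; inhibitors block probe labeling so polarization falls and inhibition rises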
# PAD4 confirm: PAD4 (human) inhibition, confirmed; shares compounds with PAD4 inh; recombinant PAD4, RCA probe fluorescence polarization; inhibition, % at 6.36 µM; hit rate 28% among 1,200;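 active = mean inhibition across replicates above the hit cutoff set by the earlier primary screen, cut at about 15% in these data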;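 note: inhibitors block active-site labeling by the probe so polarization falls; 0% = PAD4 with probe and DMSO and 100% = probe without PAD4 enzyme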
# * hit, by the source's call; / = no result shown.
SMILES,LYPLA2 inh,Fam108B inh,GSTO1 inh,PAD4 inh,LYPLA1 inh,PME-1 primary,PAD4 confirm
COc1ccc(C(=O)NC(=S)Nc2ccc(NC(=O)c3ccco3)cc2)cc1[N+](=O)[O-],6,-7,2,-1,-1,-6,/
COC(=O)[C@@]12CCCCN1[C@H](c1ccc(-c3ccc(C(C)=O)cc3)c(OC)c1)[C@@H]1C(=O)N(C)C(=O)[C@@H]12,-12,-5,-3,-7,-5,-4,/
CNC(=S)N/N=C/c1c(Cl)cccc1Cl,1,-2,6,1,-3,-2,/
CCOC(=O)c1ccc(-n2[nH]c(-c3ccccc3)cc2=O)cc1,9,0,36*,40*,4,9,-16
CCCC[n+]1ccn(-c2nc3ccccc3nc2[N-]S(=O)(=O)c2ccc(Br)cc2)c1,6,3,8,2,4,1,/
CC(=O)NN1C(=O)c2ccc3c4c(ccc(c24)C1=O)C(=O)N(NC(C)=O)C3=O,5,2,37*,136*,3,-2,143*
COc1ccc(OC)c2[nH]c(=O)c(CCNC(=O)CC(C)C)cc12,-2,0,2,50*,1,4,7
O=C(NC(=S)Nc1ccc(F)c([N+](=O)[O-])c1)c1ccccc1F,-8,3,11,17*,-3,5,3
C=CCOc1ccccc1/C=N/NC(=O)Cc1ccc(C)cc1,3,7,0,-1,-1,-6,/
N#CC12COC3(CCCCC3C1(C#N)C#N)OC2=N (stereo unspecified),14,-3,7,22*,5,12,4
CC1(NC(=O)Cc2csc(-c3cccc(Cl)c3)n2)CCS(=O)(=O)C1 (stereo unspecified),13,/,/,21*,7,12,3
COC(=O)c1cnn(-c2ccccc2)c1C(OC)OC,0,2,-1,18*,3,-2,2
COc1ccc(C(=O)Nc2ccc(S(=O)(=O)Nc3cc(C)nc(C)n3)cc2)c(OC)c1,-7,-2,-9,31*,-6,-3,21*
CC(C)Nc1nnc(SCC(=O)Nc2sccc2C#N)s1,-10,/,/,-5,-10,5,/
O=C(Cc1ccc(Br)cc1)NC1CCCc2ccccc21 (stereo unspecified),2,1,6,-6,5,9,/
CCOc1ccc(NC(=O)CN(C)C(=O)CC2CC3CCC2C3)cc1OCC (stereo unspecified),10,1,4,45*,7,-1,4
CCC(C)(C)NC(=O)C(c1ccc(F)cc1)N(Cc1ccco1)C(=O)c1snc(C(N)=O)c1N (stereo unspecified),4,-2,7,16*,2,-6,3
CCOC(=O)N1CCN(c2c(NCCN3CCCCC3CC)c(=O)c2=O)CC1 (stereo unspecified),3,-2,3,-3,-1,2,/
Cc1nn(-c2cccc(Cl)c2)c2c1C(c1cccnc1)C(C#N)=C(N)O2 (stereo unspecified),-3,4,7,62*,-1,0,-8
CC1Cc2cc(S(=O)(=O)N3CCC(C(=O)N4CCCCC4)CC3)ccc2N1C(=O)C1CC1 (stereo unspecified),5,4,4,-4,11,3,/
COC(=O)c1ccc(NC(=O)CSC2=NCCN2)cc1,-7,3,2,18*,-2,-7,30*
COc1cc(/C=C2\SC(=O)N(CCNC(=O)c3c(C)noc3C)C2=O)cc(OC)c1OC,/,/,/,0,/,/,/
COc1ccc(S(=O)(=O)N2CCC(CN3C(=O)c4cccc5cccc(c45)C3=O)CC2)cc1,5,-9,-5,-3,-2,10,/
O=C1C(=O)N(c2ccc(O)cc2)C(c2ccccc2[N+](=O)[O-])/C1=C(\O)c1ccccc1 (stereo unspecified),-4,-2,3,24*,3,3,2
Cc1[nH]n(-c2ccccc2)c(=O)c1C(=O)c1ccc([N+](=O)[O-])cc1,-3,-3,-7,-19,-1,-2,/
SMILES,LYPLA2 inh,Fam108B inh,GSTO1 inh,PAD4 inh,LYPLA1 inh,PME-1 primary,PAD4 confirm
Cc1ccc(S(=O)(=O)NCC2CCC(C(=O)NCCCN3CCCC3=O)CC2)cc1 (stereo unspecified),-1,-1,0,2,3,0,/
CC(=O)COc1ccc2c(C)c(-c3ccccc3)c(=O)oc2c1,5,1,-4,23*,4,0,-4
COc1ccc(N2C(=O)CSC23C(=O)N(CC(=O)NC2CCCC2)c2ccccc23)cc1 (stereo unspecified),2,0,-4,16*,-4,2,14
COc1ccc(NC(=O)CSc2nc(C)c3c(c2C#N)CCCC3)cc1,13,0,-1,-2,3,2,/
Cc1ccc(CCN2C(Nc3ccccc3)=NC[C@@H]2C)cc1,6,-4,2,4,3,2,/
COc1ccc(N2C(=O)[C@H]3CCC=C[C@H]3[C@@H]2c2ccccc2Br)cc1,/,/,/,-4,/,/,/
Cc1cc(=O)oc(C)c1C(=O)O,3,-1,-1,-3,2,4,/
COc1cc(-c2nc3c4ccccc4nc(=S)n3[nH]2)cc(OC)c1OC,2,4,-2,16*,-1,26,25*
Cc1c(C(=O)Oc2ccc(-c3cnc4ccccc4n3)cc2)cccc1[N+](=O)[O-],2,-2,-2,62*,2,-4,57*
CC(NC(=O)c1ccco1)C(=O)OCc1cccc(C(F)(F)F)c1 (stereo unspecified),/,/,/,-3,/,/,/
Cc1ccc(S(=O)(=O)CCSc2cccc(C(=O)Nc3ccccc3C(=O)O)c2)cc1,2,-7,-42,19*,-4,36*,36*
Cc1[nH]n(-c2ccccc2)c(=O)c1C(c1cccc([N+](=O)[O-])c1O)c1c(C)[nH]n(-c2ccccc2)c1=O,2,6,64*,64*,-2,2,-1
Cc1ccc(C(=O)Nc2nc3ccccc3c(=O)s2)cc1,-5,6,7,15*,-1,-1,-4
C[C@@H](c1ccccc1)N1C[C@H]2CCCN2c2cc(Br)ccc2S1(=O)=O,/,/,/,2,/,/,/
Cn1c(=O)c2c(ncn2CCC(=O)N/N=C/c2ccccc2)n(C)c1=O,1,4,9,5,2,5,/
COc1cc(OC)c(OC)cc1/C=N/NC(=O)c1cc(-c2cccn2C)n[nH]1,8,4,4,2,6,3,/
CCN(CC)C(=O)OCCc1cc2ccccc2c(=O)o1,-2,/,/,-4,0,7,/
Cc1ccc(N2C(=O)CSC23C(=O)Nc2ccccc23)cc1 (stereo unspecified),4,-3,2,16*,-3,-1,19*
COC(=O)c1cc(NC(=O)Cc2ccc(OC)cc2)cc(C(=O)OC)c1,22,3,-1,21*,0,0,17*

# High-throughput results (PubChem BioAssay)
